Compound activity from PubChem BioAssay.
Most compounds without a hit are left out; they make up all but 11% or so of the library.
HPGD inh: inhibitors of human 15-hydroxyprostaglandin dehydrogenase (HPGD) | P15428 | purified HPGD, NADH fluorescence kinetic, PGE2 substrate | Potency, µM, most hits filed as inhibitors | 4.3% of 150,000 active | AID 894
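NADH formation kinetics: reaction with 30 uM PGE2 and 1 mM NAD+ (final), 20 nM enzyme, Tris-HCl pH 8 with Tween 20, after 15 min compound preincubation at room temperature. Fluorescence change, last versus first of five reads.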
ALDH1A1 inh: blocks purified human ALDH1A1 activity; Potency, µM (highest dose often 75.3 µM), most hits filed as inhibitors; Purified ALDH1A1, NADH fluorescence, propionaldehyde substrate; P00352; 7.3% of 220,000 active
Target sequence (P00352 whole entry, looked up): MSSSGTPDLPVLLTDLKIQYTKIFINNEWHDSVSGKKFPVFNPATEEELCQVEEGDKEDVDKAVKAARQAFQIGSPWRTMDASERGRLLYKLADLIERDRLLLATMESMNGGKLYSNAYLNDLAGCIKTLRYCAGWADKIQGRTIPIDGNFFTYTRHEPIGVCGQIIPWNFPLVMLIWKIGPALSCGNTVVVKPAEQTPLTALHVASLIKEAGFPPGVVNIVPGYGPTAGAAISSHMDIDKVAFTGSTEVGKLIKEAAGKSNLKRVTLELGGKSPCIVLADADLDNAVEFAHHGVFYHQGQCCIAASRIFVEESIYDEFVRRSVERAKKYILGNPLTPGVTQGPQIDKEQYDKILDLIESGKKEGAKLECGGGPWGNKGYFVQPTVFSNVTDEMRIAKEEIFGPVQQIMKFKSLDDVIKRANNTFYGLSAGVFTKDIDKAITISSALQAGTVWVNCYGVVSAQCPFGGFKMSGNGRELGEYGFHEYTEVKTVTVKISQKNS
PNC assembly inh: perinucleolar compartment assembly inhibition; PC3M PTB-GFP, PNC prevalence imaging, 16 h; hits give low values; activity change (PNC), negative = inhibition, % at 10 µM; 3.1% of 140,000 active;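 active = readout at or below -70, meaning at least 70% loss of cells showing the perinucleolar compartment, a nuclear body marking cancer cells; inconclusive = readout between -30 and a set limit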
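Compounds are pinned in duplicate onto adhered PC3M cells stably expressing GFP-tagged PTB and incubated 16 h at 37 C. Cells are then fixed, nuclei stained with Hoechst, and PNC-positive cells counted.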
IMPase inh: IMPase inhibition in cells | 120,000 tested, under 10 active | inhibition (IP1 accumulation), % at 46.1 µM | CHO-M1 cells, IP1 accumulation, HTRF TR-FRET ratio | P97697; active = well fitted curve in the direction sought with a large enough effect in the signal ratio, not every such curve was filed as active; inconclusive = small, poorly fitted or top-dose-only effect, or a change in a side signal; inactive = no such curve, though single readings can be large or run the other way; the % refers to the signal ratio;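 also: cells stimulated with carbachol in lithium chloride buffer; higher means more IMPase inhibition seen as more IP1 and lower FRET ratio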
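Carbachol-driven Gq signalling in CHO-M1 cells (2000/well) generates IP1. Compounds that block IMPase raise IP1 and so reduce the FRET signal from Eu-anti-IP1 and d2-IP1 after a 10 min room-temperature lysis.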
IMPase Li inh: membrane-permeable IMPase blocker, potentiated with lithium | CHO-M1 cells, IP1 TR-FRET (IP-One), carbachol + lithium | Potency, µM (doses to about 59.4 µM), actives largely listed as inhibitors | 0.35% of 210,000 active; active = well fitted inhibition curve with a large enough effect; inconclusive = small, poorly fitted or top-dose-only effect; inactive = no such curve, though single readings can be large or run the other way;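 also: IP1 builds up when IMPase is blocked and the TR-FRET signal falls; nearly all actives have a fitted effect of over 50% in size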
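CHO cells stably expressing M1 receptor (2000/well) were cultured 16–30 h, then exposed to compounds with a small lithium addition for 30 min at 37C. IP1 was measured by TR-FRET competition; AC50 from Hill fits.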
Of the large screens only hits and unclear results are named; the others gave an inactive call. Unless noted, calls follow the shape of the dose curve; as a rule, active = well fitted inhibition curve with a large enough effect (not every such curve was filed as active); inconclusive = small, poorly fitted or top-dose-only effect, or another doubt; inactive = no such curve, though single readings can be large or run the other way.

CC(C)c1nc(SCC(=O)N2CCOCC2)c2c(=O)n(C)c(=O)n(C)c2n1	PNC assembly inh -106
NNC(=O)/C=C/c1ccc(Cl)cc1Cl	ALDH1A1 inh 13µM (no result: HPGD inh, PNC assembly inh, IMPase inh)
O=C(Nc1ccccc1Cl)N1CCN(c2ccc3nnc(-c4ccccc4)n3n2)CC1	HPGD inh inconclusive, ALDH1A1 inh inconclusive
O=C(CSc1nc2ccccc2c(=O)n1-c1ccc(F)cc1F)c1c[nH]c2ccccc12	ALDH1A1 inh inconclusive (no result: IMPase inh)
CCCNS(=O)(=O)c1cc(-c2nnc3c4ccccc4c(C)nn23)ccc1OC	none (no result: HPGD inh, ALDH1A1 inh, PNC assembly inh, IMPase Li inh)
CC(=O)NC(CC(=O)NC1CCCCCC1)c1ccccc1 (configuration not stated)	PNC assembly inh inconclusive (no result: IMPase inh)
COCCNS(=O)(=O)c1ccc(-c2ccc(S(=O)(=O)NCCOC)cc2)cc1	HPGD inh 11µM, ALDH1A1 inh inconclusive
C=CCN(CC=C)C(=O)C1CCC(C(=O)N(CC=C)CC=C)CC1 (configuration not stated)	PNC assembly inh -88.5
COc1cc(/C=N/n2c(-c3cc(C)[nH]n3)n[nH]c2=S)cc(OC)c1OC	none (no result: HPGD inh, PNC assembly inh, IMPase inh, IMPase Li inh)
CC(=O)c1ccc(NC(=O)CSc2nnc(NC(=O)CN3CCOCC3)s2)cc1	none
Cc1nnc(N/N=C\c2ccc(-c3ccccc3[N+](=O)[O-])o2)n1N	ALDH1A1 inh 20µM (no result: IMPase inh)
O=C(NCc1ccccn1)C1C2C=CC(C2)C1C(=O)Nc1ccc(F)cc1 (configuration not stated)	HPGD inh 16µM
O=C(C1=C(O)C(=O)N(Cc2ccco2)C1c1cccs1)c1cccs1 (configuration not stated)	ALDH1A1 inh inconclusive (no result: IMPase inh)
CCOC(=O)c1c(C)oc2c1c(C(c1ccccc1)N1CCOCC1)c(O)c1ccccc12 (configuration not stated)	HPGD inh inconclusive, ALDH1A1 inh 3.5µM
Fc1ccc(/C=N/n2c(-c3cccs3)n[nH]c2=S)cc1	HPGD inh 4µM, ALDH1A1 inh 14µM
O=C(CCSc1nc(-c2ccco2)cc(C(F)(F)F)n1)N1CCCc2ccccc21	HPGD inh inconclusive, ALDH1A1 inh 18µM, PNC assembly inh inconclusive
S=c1[nH]nc(-c2ccncc2)n1/N=C/C(Cl)=C\c1ccccc1	none (no result: HPGD inh, PNC assembly inh, IMPase inh)
CCCCN1C(=O)C(NC(=O)CC(C)C)(C(F)(F)F)C2=C1CC(C)(C)CC2=O (configuration not stated)	none
CC(Oc1ccc(C(=O)c2ccccc2)cc1)C(=O)Nc1ccc(S(N)(=O)=O)cc1 (configuration not stated)	HPGD inh inconclusive, ALDH1A1 inh 10µM (no result: IMPase inh)
CC(Oc1ccc(Cl)cc1Cl)C(=O)NNC(=O)C(=O)N1CCCCC1 (configuration not stated)	none
Cc1ccccc1OCc1nnc(SCc2cc(=O)[nH]c3ccccc23)n1-c1ccccc1	none
NC1=NC(c2ccccc2)N=C(Nc2ccccc2)N1 (configuration not stated)	none (no result: HPGD inh, PNC assembly inh, IMPase inh, IMPase Li inh)
COc1c(O)ccc2c1CN1CCc3cc4c(cc3[C@@H]1C2)OCO4	none (no result: PNC assembly inh, IMPase inh)
Cc1cccc(-c2noc(-c3ccccc3C(=O)NCC3CCCO3)n2)c1 (configuration not stated)	ALDH1A1 inh 16µM
CCOC(=O)C1CCN(CC(O)COc2ccc(C(C)(C)CC)cc2)CC1 (configuration not stated)	PNC assembly inh -80.6
N#Cc1cccc(NC(=O)N2CCCC3(CCN(C(=O)c4csnn4)CC3)C2)c1	none (no result: PNC assembly inh, IMPase inh)
O=C(Nc1ccc(O)cc1)c1cccc(Oc2ccc([N+](=O)[O-])cc2)c1	none (no result: HPGD inh, PNC assembly inh, IMPase inh)
CC(C)CC(=O)NC(=S)Nc1ccc(S(=O)(=O)Nc2nccs2)cc1	none (no result: IMPase inh)
CC1C(C#N)=C(N)OC2=C1C(=O)CC(c1ccccc1)C2 (configuration not stated)	ALDH1A1 inh inconclusive (no result: HPGD inh, PNC assembly inh, IMPase inh)
Cc1cccc(-n2c(-c3csc(C)c3C)n[nH]c2=S)c1	HPGD inh 10µM (no result: IMPase inh)
CCC(CC)C(=O)OCC(=O)NC12CC3CC(CC(C3)C1)C2	ALDH1A1 inh inconclusive
Cc1ccc(C(=O)COC(=O)c2cccs2)cc1	HPGD inh 28µM
NC(=O)COC(=O)c1cc([N+](=O)[O-])ccc1NCCO	ALDH1A1 inh 20µM (no result: HPGD inh, PNC assembly inh, IMPase inh, IMPase Li inh)
Cn1cc(SCC(=O)N2CCCc3ccccc32)c2ccccc21	ALDH1A1 inh 10µM
O=C(c1cnccn1)N1CCC[C@@]2(CCN(Cc3ccccc3)C2)C1	none (no result: PNC assembly inh, IMPase inh)
c1c[nH]c(CN2CCOCC2)n1	none (no result: PNC assembly inh, IMPase inh)
COc1cccc(NC(=O)c2ccccc2-c2nc(-c3cccc(C)c3)no2)c1	ALDH1A1 inh inconclusive, PNC assembly inh -139
O=C(CSc1nc(O)c(C2CCCCC2)c(=O)[nH]1)Nc1ccc(Cl)cc1	PNC assembly inh -112
Cc1ccc(NC(=O)CSc2nnc(NC(=O)CN3CCOCC3)s2)cc1	ALDH1A1 inh inconclusive, PNC assembly inh -116.6
CCOC(=O)c1c(-c2ccc(C)s2)csc1N	ALDH1A1 inh 3.2µM (no result: HPGD inh, PNC assembly inh, IMPase inh)
O=C(CSc1nnc(-c2ccco2)n1Cc1ccccc1)c1ccc(F)cc1	HPGD inh 25.1µM, ALDH1A1 inh 3.98µM
CCN1CCN(C(=O)C2CCN(C(=O)c3cc4sccc4n3CC)CC2)CC1	none
O=C(CCN1C(=O)/C(=C/C=C/c2ccccc2)SC1=S)Nc1ccccn1	none (no result: HPGD inh, PNC assembly inh, IMPase inh)
Cc1cc(NC(=O)CSc2nnc(-c3ccco3)n2Cc2ccco2)no1	none
CCN(CCCNC(=O)c1c(C)cc(=O)oc1C)c1cccc(C)c1	ALDH1A1 inh 10µM
CN(C)S(=O)(=O)c1ccc(/C(O)=C2/C(=O)C(=O)N(Cc3cccnc3)C2c2ccncc2)cc1 (configuration not stated)	ALDH1A1 inh 14.1µM
CCn1c(C)c(C(C)=O)c(N2CCN(C(c3ccccc3)c3ccccc3)CC2)nc1=S	ALDH1A1 inh 14µM (no result: HPGD inh, PNC assembly inh, IMPase inh)
